The values that follow come from the supplement of paper PMC7765376.

The test relates to PEO-1. The test can be described thus: Excess HSA synergy score (sum over dose matrix of excess over highest single agent) (score (summed % response)); higher = less synergy / more antagonism (negative = synergy). The note with it: 72 h, read-out: viability/apoptosis luminescence (CellTiter-Glo or Caspase3-Glo / not stated per table). For orientation: In ATP-based viability assays light output follows the ATP content of the culture.

Where [1] appears, read: matrix design: 6x6, 5-fold dilutions (primary screen).
The mark [2] stands for this setting: matrix design: 10x10, 9-step dilutions (confirmatory).

Counter-ions that a name gives are not always drawn. Whole data set: some 1,500 compounds, median “Excess HSA synergy score (sum over dose matrix of excess over highest single agent)” near 43, cut for the lowest 2% near -900. For the sample, the lowest values were picked, then their nearest neighbours and some compounds at random.

`C/C=C(/C)C(=O)O[C@H]1C(C)=C2[C@H]([C@@H]1OC(=O)CCCCCCC)[C@@](C)(OC(C)=O)C[C@H](OC(=O)CCC)[C@@]1(O)[C@H]2OC(=O)[C@@]1(C)O` [Thapsigargin] + CC[C@H](NC(=O)[C@H](C)NC)C(=O)N1C[C@@H](O)C[C@H]1Cc1c(-c2[nH]c3cc(F)ccc3c2C[C@@H]2C[C@H](O)CN2C(=O)[C@H](CC)NC(=O)[C@H](C)NC)[nH]c2cc(F)ccc12 [Birinapant]: the “Excess HSA synergy score” value is -265 under setting [1] and -912 under setting [2].
As to `O=C(O)C(=O)CBr` [3-Bromopyruvate] + CC[C@H](NC(=O)[C@H](C)NC)C(=O)N1C[C@@H](O)C[C@H]1Cc1c(-c2[nH]c3cc(F)ccc3c2C[C@@H]2C[C@H](O)CN2C(=O)[C@H](CC)NC(=O)[C@H](C)NC)[nH]c2cc(F)ccc12 [Birinapant], the “Excess HSA synergy score” value under setting [1] was determined as 97.1.
Turning to `CCOC(=O)Nc1ccc(NCc2ccc(F)cc2)cc1N` [Retigabine] + CC[C@H](NC(=O)[C@H](C)NC)C(=O)N1C[C@@H](O)C[C@H]1Cc1c(-c2[nH]c3cc(F)ccc3c2C[C@@H]2C[C@H](O)CN2C(=O)[C@H](CC)NC(=O)[C@H](C)NC)[nH]c2cc(F)ccc12 [Birinapant], the “Excess HSA synergy score” value under setting [1] came to 64.5.
As for `CC(C)CC(N(C)C)C1(c2ccc(Cl)cc2)CCC1` (stereo not drawn) [Sibutramine hydrochloride] + CC[C@H](NC(=O)[C@H](C)NC)C(=O)N1C[C@@H](O)C[C@H]1Cc1c(-c2[nH]c3cc(F)ccc3c2C[C@@H]2C[C@H](O)CN2C(=O)[C@H](CC)NC(=O)[C@H](C)NC)[nH]c2cc(F)ccc12 [Birinapant], the “Excess HSA synergy score” value under setting [1] was determined as 96.7.
Take `CC(C)NC1CCn2c(=O)[nH]c3cccc(c32)C1O` (stereo not drawn) [Zilpaterol] + CC[C@H](NC(=O)[C@H](C)NC)C(=O)N1C[C@@H](O)C[C@H]1Cc1c(-c2[nH]c3cc(F)ccc3c2C[C@@H]2C[C@H](O)CN2C(=O)[C@H](CC)NC(=O)[C@H](C)NC)[nH]c2cc(F)ccc12 [Birinapant]: the “Excess HSA synergy score” value under setting [1] came to 413.
On the same count and under the same terms, the figure for `CC1=C2C[C@H]3[C@@H](CC=C4C[C@@H](O)CC[C@@]43C)[C@@H]2CC[C@]12O[C@@H]1C[C@H](C)CN[C@H]1[C@H]2C` [Cyclopamine] + CC[C@H](NC(=O)[C@H](C)NC)C(=O)N1C[C@@H](O)C[C@H]1Cc1c(-c2[nH]c3cc(F)ccc3c2C[C@@H]2C[C@H](O)CN2C(=O)[C@H](CC)NC(=O)[C@H](C)NC)[nH]c2cc(F)ccc12 [Birinapant] is 82.1.
Turning to `CCNC(=O)C[C@@H]1N=C(c2ccc(Cl)cc2)c2cc(OC)ccc2-n2c(C)nnc21` + CC[C@H](NC(=O)[C@H](C)NC)C(=O)N1C[C@@H](O)C[C@H]1Cc1c(-c2[nH]c3cc(F)ccc3c2C[C@@H]2C[C@H](O)CN2C(=O)[C@H](CC)NC(=O)[C@H](C)NC)[nH]c2cc(F)ccc12 [Birinapant], the “Excess HSA synergy score” value under setting [1] was -120.
For `CC(C)[C@]12O[C@H]1[C@@H]1O[C@]13[C@]1(O[C@H]1C[C@H]1C4=C(CC[C@@]13C)C(=O)OC4)[C@@H]2O` [Triptolide] + CC[C@H](NC(=O)[C@H](C)NC)C(=O)N1C[C@@H](O)C[C@H]1Cc1c(-c2[nH]c3cc(F)ccc3c2C[C@@H]2C[C@H](O)CN2C(=O)[C@H](CC)NC(=O)[C@H](C)NC)[nH]c2cc(F)ccc12 [Birinapant], the “Excess HSA synergy score” value was -151 under setting [1] and -1170 under setting [2].
Take `CC1(N2CCC(n3c([C@@H]4CCCNC4)nc4ccccc43)CC2)CCCCCCC1` + CC[C@H](NC(=O)[C@H](C)NC)C(=O)N1C[C@@H](O)C[C@H]1Cc1c(-c2[nH]c3cc(F)ccc3c2C[C@@H]2C[C@H](O)CN2C(=O)[C@H](CC)NC(=O)[C@H](C)NC)[nH]c2cc(F)ccc12 [Birinapant]: the “Excess HSA synergy score” value under setting [1] came out at 152.
Still for that read-out and setting: under `O=C(N[C@H]1CN2CCC1CC2)c1ccc(Cl)cc1` + CC[C@H](NC(=O)[C@H](C)NC)C(=O)N1C[C@@H](O)C[C@H]1Cc1c(-c2[nH]c3cc(F)ccc3c2C[C@@H]2C[C@H](O)CN2C(=O)[C@H](CC)NC(=O)[C@H](C)NC)[nH]c2cc(F)ccc12 [Birinapant] stands 162; under `C[C@]12O[C@H](C[C@]1(O)CO)n1c3ccccc3c3c4c(c5c6ccccc6n2c5c31)CNC4=O` [Lestaurtinib] + CC[C@H](NC(=O)[C@H](C)NC)C(=O)N1C[C@@H](O)C[C@H]1Cc1c(-c2[nH]c3cc(F)ccc3c2C[C@@H]2C[C@H](O)CN2C(=O)[C@H](CC)NC(=O)[C@H](C)NC)[nH]c2cc(F)ccc12 [Birinapant], -142.
Take `CC[C@@H]1[C@@H](C)O[C@@](O)([C@@H](C)[C@H](O)[C@H](C)[C@H]2OC(=O)/C=C/C=C/[C@H](C)[C@@H]([C@@H](C)[C@@H](O)[C@H](C)[C@@]3(O)C[C@@H](O[C@H]4C[C@H](O)[C@H](O)[C@H](C)O4)[C@H](CC)[C@@H](C)O3)OC(=O)/C=C/C=C/[C@@H]2C)C[C@H]1O[C@H]1C[C@H](O)[C@H](O)[C@H](C)O1` [Azalomycin-B] + CC[C@H](NC(=O)[C@H](C)NC)C(=O)N1C[C@@H](O)C[C@H]1Cc1c(-c2[nH]c3cc(F)ccc3c2C[C@@H]2C[C@H](O)CN2C(=O)[C@H](CC)NC(=O)[C@H](C)NC)[nH]c2cc(F)ccc12 [Birinapant]: under setting [1], the “Excess HSA synergy score” value is -24.5.
With `CO/C1=C\C(C)=C\[C@@H](C)[C@@H](O)[C@@H](C)C/C(C)=C/C=C/[C@H](OC)[C@@H]([C@@H](C)[C@@H](O)[C@H](C)[C@@]2(O)C[C@@H](O)[C@H](C)[C@@H](C(C)C)O2)OC1=O` [Bafilomycin A1] + CC[C@H](NC(=O)[C@H](C)NC)C(=O)N1C[C@@H](O)C[C@H]1Cc1c(-c2[nH]c3cc(F)ccc3c2C[C@@H]2C[C@H](O)CN2C(=O)[C@H](CC)NC(=O)[C@H](C)NC)[nH]c2cc(F)ccc12 [Birinapant], the “Excess HSA synergy score” value under setting [2] is -1470.
Take `CC1C=CC=CCCC=CC=CC=CC=CC(OC2OC(C)C(O)C(N)C2O)CC2OC(O)(CC(O)C(O)CCC(O)CC(O)CC(O)CC(=O)OC(C)C(C)C1O)CC(O)C2C(=O)O` (stereo not drawn) [Nystatin] + CC[C@H](NC(=O)[C@H](C)NC)C(=O)N1C[C@@H](O)C[C@H]1Cc1c(-c2[nH]c3cc(F)ccc3c2C[C@@H]2C[C@H](O)CN2C(=O)[C@H](CC)NC(=O)[C@H](C)NC)[nH]c2cc(F)ccc12 [Birinapant]: the “Excess HSA synergy score” value under setting [1] amounted to 90.8.
For the compound `N=c1c2c(-c3ccccc3)c(-c3ccccc3)n(Cc3ccccc3)c2ncn1[C@H]1CC[C@H](O)CC1` + CC[C@H](NC(=O)[C@H](C)NC)C(=O)N1C[C@@H](O)C[C@H]1Cc1c(-c2[nH]c3cc(F)ccc3c2C[C@@H]2C[C@H](O)CN2C(=O)[C@H](CC)NC(=O)[C@H](C)NC)[nH]c2cc(F)ccc12 [Birinapant], the “Excess HSA synergy score” value under setting [1] is -361.
Turning to `C[C@@]12OC(=O)[C@]1([C@@H](O)[C@@H]1C=CCCC1)NC(=O)[C@@H]2CCCl` [Marizomib] + CC[C@H](NC(=O)[C@H](C)NC)C(=O)N1C[C@@H](O)C[C@H]1Cc1c(-c2[nH]c3cc(F)ccc3c2C[C@@H]2C[C@H](O)CN2C(=O)[C@H](CC)NC(=O)[C@H](C)NC)[nH]c2cc(F)ccc12 [Birinapant], under setting [1], the “Excess HSA synergy score” value is -95.7.
Regarding `CC[C@@]1([C@@H]2O[C@@H]([C@H]3O[C@@](O)(CO)[C@H](C)C[C@@H]3C)C[C@@H]2C)CC[C@H]([C@]2(C)CC[C@]3(C[C@H](O)[C@@H](C)[C@@H]([C@@H](C)[C@@H](OC)[C@H](C)C(=O)O)O3)O2)O1` [Monensin sodium salt] + CC[C@H](NC(=O)[C@H](C)NC)C(=O)N1C[C@@H](O)C[C@H]1Cc1c(-c2[nH]c3cc(F)ccc3c2C[C@@H]2C[C@H](O)CN2C(=O)[C@H](CC)NC(=O)[C@H](C)NC)[nH]c2cc(F)ccc12 [Birinapant], the “Excess HSA synergy score” value under setting [1] was -104.
Regarding `CO[C@H]1CC[C@@H](O[C@H]2C[C@H]([C@]3(C)CC[C@]4(C[C@H](O)[C@@H](C)[C@@H]([C@@H](C)/C=C(\C)C(=O)[C@H](C)C[C@H](C)C(=O)O)O4)O3)O[C@]3(O[C@@H]([C@H]4O[C@@](O)(CO)[C@H](C)C[C@@H]4C)C[C@@H]3C)[C@@H]2C)O[C@@H]1C` [Nanchangmycin] + CC[C@H](NC(=O)[C@H](C)NC)C(=O)N1C[C@@H](O)C[C@H]1Cc1c(-c2[nH]c3cc(F)ccc3c2C[C@@H]2C[C@H](O)CN2C(=O)[C@H](CC)NC(=O)[C@H](C)NC)[nH]c2cc(F)ccc12 [Birinapant], the “Excess HSA synergy score” value is -308 under setting [1] and -1080 under setting [2].
Turning to `Cc1n[nH]c2ccc(-c3cncc(OC[C@@H](N)Cc4c[nH]c5ccccc45)c3)cc12` + CC[C@H](NC(=O)[C@H](C)NC)C(=O)N1C[C@@H](O)C[C@H]1Cc1c(-c2[nH]c3cc(F)ccc3c2C[C@@H]2C[C@H](O)CN2C(=O)[C@H](CC)NC(=O)[C@H](C)NC)[nH]c2cc(F)ccc12 [Birinapant], under setting [1], the “Excess HSA synergy score” value was -218.
As for `CC(C)c1cccc(C(C)C)c1O` [Propofol] + CC[C@H](NC(=O)[C@H](C)NC)C(=O)N1C[C@@H](O)C[C@H]1Cc1c(-c2[nH]c3cc(F)ccc3c2C[C@@H]2C[C@H](O)CN2C(=O)[C@H](CC)NC(=O)[C@H](C)NC)[nH]c2cc(F)ccc12 [Birinapant], the “Excess HSA synergy score” value under setting [1] came out at 6.44.
